# Data from PubChem BioAssay.
# Unmarked numbers belong to inactive results. The rule behind the calls is not given here.
# Biological target: Pantothenate synthetase (Mycobacterium tuberculosis (strain ATCC 25618 / H37Rv)) (UniProt P9WIL5)
# Experiment: Coupled enzyme confirmation of inhibitors against recombinant Mtb PanC (AID 375);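 note: 0% = full reaction with vehicle and 100% = no enzyme background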
# Conditions: coupled enzyme assay; at 10 µM, active compounds read high
# Sequence of Pantothenate synthetase (Mycobacterium tuberculosis (strain ATCC 25618 / H37Rv)) (P9WIL5 whole entry, looked up): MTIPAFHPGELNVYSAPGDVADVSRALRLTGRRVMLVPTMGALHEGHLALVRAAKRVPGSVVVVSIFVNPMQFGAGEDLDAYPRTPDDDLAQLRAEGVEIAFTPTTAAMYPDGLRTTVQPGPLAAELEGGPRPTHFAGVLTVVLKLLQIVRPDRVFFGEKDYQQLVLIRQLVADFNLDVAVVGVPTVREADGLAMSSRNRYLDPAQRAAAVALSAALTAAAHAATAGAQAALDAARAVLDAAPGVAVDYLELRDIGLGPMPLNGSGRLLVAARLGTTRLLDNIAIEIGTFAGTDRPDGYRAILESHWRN
row,Structure (SMILES),inhibition
1,Oc1ccc2cccnc2c1,7%
2,Cc1ccc(-n2nc(C)c3cc(C(=O)O)sc32)cc1,0%
3,CCN(CCO)C(=O)CC(c1ccccc1)c1cc(Br)ccc1O (stereo not given),5%
4,Cc1ccc(Nc2nc(CSc3nnc(-c4cccs4)o3)cs2)cc1,0%
5,Cc1cc2c(s1)c1cnn(CC(=O)NCCc3ccccc3)c(=O)c1n2C,0%
6,Cc1ccc(-c2csc3nnc(SCC(=O)NCc4ccco4)n23)cc1,2%
7,Cc1cc(C)c2c(n1)nn1c(N3CCN(c4ccccc4C)CC3)cc(C)nc21,4%
8,Cc1nc(SCC(=O)N2CCC(C(N)=O)CC2)n[nH]1,0%
9,COc1cccc(NC(=O)CSc2nnnn2C(C)C)c1,6%
10,CCN(C(=O)c1cc(Cl)ccc1OC)C1CCCCC1,0%
11,COc1ccc(C)cc1NC(=O)CN1CCN(S(=O)(=O)c2ccc(Cl)cc2)CC1,0%
12,COc1ccc(S(=O)(=O)NC2CCCCC2)c(C)c1C,4%
13,COc1ccccc1CN1CC(C(=O)NCc2cccnc2)CC1=O (stereo not given),2%
14,Cn1c(=O)c2[nH]c(NCC3CCCO3)nc2n(-c2ccccc2)c1=O (stereo not given),0%
15,CCOC(=O)c1[nH]c2ccc(F)cc2c1NC(=O)C(C)N1CCc2cc(OC)c(OC)cc2C1 (stereo not given),3%
16,CC(=O)Nc1c(C(=O)O)[nH]c2ccccc12,0%
17,O=C(CCn1c(=O)c2sccc2n(CC(=O)NCc2ccco2)c1=O)NCc1ccccc1,3%
18,CN1CCN(C2=Nc3cc(Cl)ccc3Nc3ccccc32)CC1,8%
19,CCN(CC)CCOC(=O)C1(C2CCCCC2)CCCCC1,0%
20,CS(=O)(=O)N1CCc2cc(S(=O)(=O)Nc3ccc4oc5c(c4c3)CCCC5)ccc21,3%

row,Structure (SMILES),inhibition
1,Clc1cccc(Cl)c1COc1ccncc1,0%
2,CC(C)OC(=O)CSc1nnc(-c2ccccn2)n1-c1ccccc1,8%
3,CC(C)C[C@H](NC(=O)Nc1cccc(C(F)(F)F)c1)C(=O)O,0%
4,O=C(NCc1cccs1)C1CCCN(c2ncccn2)C1 (stereo not given),0%
5,CC1=C(C#N)C(=O)NC(C)(C)C1,0%
6,Cc1ccccc1-c1nc2ccccc2c(=O)n1C1CCS(=O)(=O)C1 (stereo not given),0%
7,COc1ccccc1NC1=NC2(CCCC2)N=C(N)N1,0%
8,O=C(c1cc(-c2ccco2)nn1-c1cccc(Cl)c1)N1CCCCC1,8%
9,COCCCN1C(=O)C(=O)/C(=C(/O)c2ccc(OCC(C)C)cc2C)C1c1cccnc1 (stereo not given),0%
10,CC1CCCCC1NC(=O)CN1CCN(Cc2ccccc2Cl)C1=O (stereo not given),0%
11,CN(C)CC(C(=O)c1ccccc1)c1ccccc1 (stereo not given),4%
12,COc1ccc(/C=N/n2cc(-c3ccc(OC)cc3)nc2N)cc1,0%
13,N#Cc1cnc2sc3ccccc3n2c1=N,3%
14,O=C(Nc1c(-c2ccccc2)nc2ccccn12)c1ccco1,0%
15,Cc1ccc(Cn2c(CN3CCOCC3)nc3c2c(=O)n(C)c(=O)n3C)cc1,0%
16,CC1(C)Cc2noc(N)c2C(C)(C)N1OC(=O)c1ccco1,0%
17,O=c1c(O)c(-c2ccc(O)cc2O)oc2cc(O)cc(O)c12,9%
18,CCOc1cc(NC(=O)c2ccco2)c(OCC)cc1NC(=O)CCc1ccc(OC)cc1,3%
19,OCCOCCN1CCN(C(c2ccccc2)c2ccc(Cl)cc2)CC1 (stereo not given),1%
20,C[C@]12CCC(=O)C=C1CC[C@@H]1[C@@H]2[C@@H](O)C[C@@]2(C)[C@H]1CC[C@]2(O)C(=O)CO,0%
